Shiga inhibitor: A qHTS for Small Molecule Inhibitors of Shiga Toxin; Vero cells, Shiga toxin protein synthesis inhibition reporter; inhibition, % at 38.7 µM; 290,000 tested, 9.2% active; in the data active means inhibition mostly above about 28%, no sharp cut-off; inactive means mostly below about 43%
NS1 function inh: qHTS Assay for Inhibitors of Influenza NS1 Protein Function | 270,000 tested, 0.4% active | AID 2326, 2010 | Potency, µM (top dose mostly 46.1 µM); further: actives are rising curves; nearly all actives have a fitted effect of over 50% in size
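S. cerevisiae expressing influenza A NS1, grown in glucose, washed, then diluted 1:100 into pH 6.0 -URA galactose medium with 23 nl compound. Growth recovery read as OD600; NS1-free strain serves as control.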
CHX counter: Cycloheximide Counterscreen for Small Molecule Inhibitors of Shiga Toxin; cell reporter, cycloheximide protein synthesis inhibition counterscreen; max response, %; 300,000 tested, 12% active; in the data active means max response mostly above about 13%, no sharp cut-off; inactive means mostly below about 14%; further: read at 38.3 µM for the half of the compounds with a filed dose
Pf growth 96h: Primary qHTS for delayed death inhibitors of the malarial parasite plastid, 96 hour incubation | P. falciparum luciferase reporter growth, 96 h | Potency, µM (series often up to 28.7 µM), most hits filed as inhibitors | 320,000 tested, 6.9% active | AID 504834, 2011; active means well fitted inhibition curve with a large enough effect; inconclusive means small, poorly fitted or top-dose-only effect, or another doubt; inactive means no such curve, though single readings can be large or run the other way
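Parasite growth measured via integrated firefly luciferase reporter in P. falciparum. Infected erythrocytes at 2% hematocrit, 0.05% parasitemia final were treated 96 hours at 37 C under 5% CO2, and luminescence was read.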
SARS PLP yeast: qHTS of Yeast-based Assay for SARS-CoV PLP. S. cerevisiae expressing SARS-CoV PLpro, growth rescue. Potency, µM (highest dose often 32.9 µM), hits mostly activators. 330,000 tested, 0.19% active; further: nearly all actives have a fitted effect of over 55% in size
Pf growth 48h: Primary qHTS for delayed death inhibitors of the malarial parasite plastid, 48 hour incubation; P. falciparum luciferase growth in erythrocytes, 48 h; Potency, µM (series often up to 28.7 µM), usual class: inhibitors; 310,000 tested, 5.9% active; AID 504832, 2011; active means well fitted inhibition curve with a large enough effect; inconclusive means small, poorly fitted or top-dose-only effect, or another doubt; inactive means no such curve, though single readings can be large or run the other way
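Luminescence readout; reporter = integrated firefly luciferase in P. falciparum. RBC culture at 2% hematocrit, 0.1% parasitemia final, 37 C/5% CO2; decreased signal taken as growth inhibition.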
Numbers stand for hits; - = inactive; ? = inconclusive; . = not tested or not shown; [ ] = remark or other dose. This is a sample that favours compounds with a hit; in the whole collection about 21% have one here. Unless noted, the call rests on the fitted dose curve.

SMILES	Shiga inhibitor	NS1 function inh	CHX counter	Pf growth 96h	SARS PLP yeast	Pf growth 48h
Cc1[nH]c2ccccc2c1C(=O)CN1CCN(c2ccc(Cl)cc2)CC1	-	-	-	?	-	?
CC1(CC(=O)Nc2ccccc2)NC(=S)N(c2ccccc2)N1 (configuration not stated)	44	-	24	-	-	-
COc1ccc(SCC(Cc2ccccc2)N2CCN(CC(C)C)CCC2=O)cc1 (configuration not stated)	53	.	30	.	.	.
CCOC(=O)c1[nH]c2ccccc2c1NC(=O)c1ccc(S(=O)(=O)N2CCCCC2)cc1	-	-	-	9.3µM	-	?
O=C(Nc1ccc(Cl)cc1)Nc1ccc(Cl)c(Cl)c1	.	.	.	2.7µM	-	2.3µM
Cc1cc(/C=N/O)c(C)n1-c1ccc(Br)cc1	-	-	-	?	-	?
COc1ccc(NC(=O)CSc2nnc(NC(=O)CN3CCOCC3)s2)cc1	-	.	-	?	-	?
COC(=O)c1ccc(OC(=O)/C=C/c2ccco2)cc1	36	-	26	-	-	-
O=C(CSCC(=O)N1CCN(c2ccccc2)CC1)Nc1nc(-c2ccc(Cl)s2)cs1	-	-	-	?	-	?
CC(OC(=O)CSc1ccc(F)cc1)C(=O)NC1(C#N)CCCCC1 (configuration not stated)	-	-	7.3	-	-	-
Cc1nn(CCC#N)c(NC(=O)c2ccc(Cl)cc2)c1P(=O)(Nc1ccc([N+](=O)[O-])cc1)N1CCOCC1 (configuration not stated)	-	-	-	.	-	-
CCC(CC)NC(=O)COc1ccc(OC)cc1C=O	-	-	-	?	-	?
COc1cccc(-c2nc(N3CCN(Cc4ccccc4)CC3)c3ccccc3n2)c1O	-	-	-	?	-	?
CCN(CCCCCN(C)C)Cc1cc2ccccc2o1	-	?	-	5.2µM	-	10µM
O=C(OCC(=O)c1c[nH]c2ccccc12)c1cc(Br)ccc1O	-	.	-	-	-	-
CC(OC(=O)Cn1[nH]c(=O)c2ccccc2c1=O)C(=O)NC1(C#N)CCCCC1 (configuration not stated)	.	.	.	?	-	10µM
C[C@@H](NC(=O)c1nc[nH]c1C(=O)N[C@@H](Cc1ccccc1)C(=O)OC(C)(C)C)c1ccccc1	-	?	-	?	-	?
Cc1ccc(C)c(N2CC(C(=O)Nc3nccs3)CC2=O)c1 (configuration not stated)	-	-	-	-	-	-
CCn1c(-c2cccnc2Cl)nc2ccccc21	-	-	-	-	-	-
O=C(NN=C1C2CC3CC1CC(Cl)(C3)C2)c1ccccn1	-	.	14	?	-	-
CSc1nc(N)c(C(=O)Nc2ccc([N+](=O)[O-])cc2)s1	50	-	32	-	?	-
COc1cc(NC(=O)Nc2ccc(Cl)c(Cl)c2)c(C(=O)O)cc1OC	-	-	-	-	-	-
CC(NC(=O)CCNC(=O)c1ccc(C(C)(C)C)cc1)c1ccccc1 (configuration not stated)	.	.	.	.	-	.
NC(=O)CC(NC(=O)c1ccccc1)c1ccc(NCCOc2ccccc2)c([N+](=O)[O-])c1 (configuration not stated)	-	-	-	?	-	?
Cc1[nH]c(C)c(S(=O)(=O)NCC(C)c2ccccc2)c1C(=O)N1CCCCC1 (configuration not stated)	-	-	-	?	-	-
SMILES	Shiga inhibitor	NS1 function inh	CHX counter	Pf growth 96h	SARS PLP yeast	Pf growth 48h
Cc1ccccc1COC(=O)CCC1=NS(=O)(=O)c2ccccc2N1	-	-	-	12µM	.	-
CCCCC(=O)Nc1nnc(-c2ccc(OC)cc2)s1	35	-	-	-	-	-
CN1CCN(C(=S)c2ccc(OCC(=O)Nc3cccc(C(F)(F)F)c3)cc2)CC1	-	-	-	-	-	-
Cc1cc(C(=O)CN2CCC(C)CC2)c(C)n1-c1ccc(F)cc1	22	-	32	-	-	-
O=C(CC(Nc1cccc(Cl)c1Cl)C(=O)O)c1ccccc1 (configuration not stated)	102	?	57	-	-	-
O=C(Nc1ccc(Cl)c(Cl)c1)Nc1ccc(Br)cc1F	-	-	-	4.7µM	-	?
COc1ccc(-n2c(C)cc(C(=O)C[N+]34CCN(CC3)CC4)c2C)cc1	-	.	-	5.9µM	-	-
CCN(CC)S(=O)(=O)c1cc(NC(=O)COC(=O)c2ccc(NC(=O)CC#N)cc2)ccc1C	-	.	-	?	-	-
COc1ccc(-n2c(C)cc(C(=O)CN3CCCCC3)c2C)cc1	-	.	-	?	-	?
CC(C)(C)OC(=O)NCc1ccc(CNC(=O)c2[nH]cnc2C(=O)N[C@@H](Cc2ccccc2)C(=O)OCc2ccccc2)cc1	-	?	-	3.3µM	-	?
O=c1ncn(-c2cccc(F)c2)c2ncccc12	-	-	14	.	-	-
CCc1ccc(NC(=S)Nc2cc(C(=O)O)ccc2N2CC3CC(C2)c2cccc(=O)n2C3)cc1 (configuration not stated)	70	.	-	-	-	-
Cc1ccc(C2=Nc3ccccc3S[C@@H](c3cccc([N+](=O)[O-])c3)C2)cc1	.	-	.	.	.	.
Cc1ccc(SCC(Cc2ccccc2)N2CCN(CC(C)C)CCC2=O)cc1 (configuration not stated)	50	.	-	.	.	.
O=C1N/C(=C\c2ccc(O)cc2)C(=O)c2ccccc21	-	-	34	-	-	?
CC1(C)C(=O)OC(c2ccc([N+](=O)[O-])cc2)C(C)(C)C1=O (configuration not stated)	-	-	-	-	-	?
Cc1cc(C(=O)CNCc2ccco2)c(C)n1-c1ccc(F)cc1	74	-	38	-	-	-
O/N=C/c1ccn(-c2ccc(Br)cc2)c1	69	.	40	-	-	-
COCCOC(=O)c1cc(C(=O)c2cc(Cl)ccc2O)coc1=N	-	.	-	-	-	-
CCCCNC(=O)CSc1nc(N)c(C(=O)Nc2ccc(OC)cc2)s1	28	-	30	-	-	-
Cc1ccccc1-c1cc(C(=O)O)n(CC2CC(c3cccnc3)=NO2)n1 (configuration not stated)	.	.	.	-	-	-
O=C(NN=C1C2CC3CC1CC(Cl)(C3)C2)c1cccs1	-	.	45	-	-	-
O=[N+]([O-])c1cc(C(F)(F)F)ccc1NCCOc1ccccc1	31	-	48	-	-	-
CC[N+]12CCC(CC1)C(C(O)(c1ccccc1)c1ccccc1)C2 (configuration not stated)	-	-	-	?	-	?
O=C(N[C@@H](Cc1ccccc1)C(=O)OCc1ccccc1)c1nc[nH]c1C(=O)N1CCc2ccccc2C1	-	-	18	-	-	?
CCN(CC(=O)Nc1cccc(OC)c1)CC(=O)Nc1ccc(Br)c(C)c1	-	-	-	-	-	?
O=Cc1cccc(OC(=O)/C=C/c2ccco2)c1	80	-	52	-	-	-
NC1=NC2(CCCCCC2)n2c(nc3ccccc32)N1	-	-	-	?	-	?

Assay outcomes as filed in PubChem BioAssay.
